Nine molecules from PubChem BioAssay (NCI) can be followed below.

The panel holds about 83,000 compounds, 20% with a hit somewhere; the sample as a whole holds those more often.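 Single-concentration screen, 48 h exposure, 96-well plates. Endpoint: percent growth. Below 10 = active.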 Values without a mark were called inactive. Active and inactive are the calls of the source.

Among the test systems are SR leukemia; RPMI-8226 leukemia; OVCAR-8 ovarian; OVCAR-5 ovarian; OVCAR-4 ovarian; SK-OV-3 ovarian; IGROV1 ovarian; HS 578T breast; NCI/ADR-RES ovarian; T-47D breast; BT-549 breast; MDA-MB-435 melanoma; SW-620 colon; MCF7 breast; HCT-116 colon; HCC-2998 colon; KM12 colon; OVCAR-3 ovarian.
Assay in all cases: NCI-60 one-dose screen, 48 h (100 = growth as untreated, 0 = no growth, -100 = all killed)
Common to all, as to conditions: 10 µM unless noted

With `O=C1C(=O)c2ccccc2C(O)=C1CCCc1ccc(C2CCCC2)cc1`, the growth with SR leukemia is -49.3% (active); in the assay with RPMI-8226 leukemia it was 7.4% (active); in the assay on OVCAR-8 ovarian it was 31.7%; in the assay on OVCAR-5 ovarian it was 24.9%; in the assay with OVCAR-4 ovarian it was 23.4%; in the assay on SK-OV-3 ovarian it was 55%. For the same molecule, the growth in the assay with IGROV1 ovarian was 50.8%; in the assay on HS 578T breast, 31.7%; with NCI/ADR-RES ovarian, 37.6%; with T-47D breast, 59.8%; with BT-549 breast, 40.3%; with MDA-MB-435 melanoma, 42%. Besides, the growth is 24.3% with SW-620 colon; 33.3% in the assay with MCF7 breast; 16.6% with HCT-116 colon; 36.7% in the assay on HCC-2998 colon; 27.6% with KM12 colon.
As to `O=c1oc2ccc3ccccc3c2cc1-c1ccnc2[nH]c(=S)[nH]c(=O)c12`, the growth with SR leukemia is 82.7%; with RPMI-8226 leukemia it was 89.1%; in the assay with OVCAR-8 ovarian, 99.8%; in the assay on OVCAR-5 ovarian, 112%; with OVCAR-4 ovarian, 117%; with SK-OV-3 ovarian it was 93.1%. For the same molecule, the growth in the assay with IGROV1 ovarian was 104%; with HS 578T breast, 107%; in the assay with NCI/ADR-RES ovarian, 94.8%; in the assay with T-47D breast, 103%; in the assay on BT-549 breast it was 101%; in the assay with MDA-MB-435 melanoma, 106%. Further, the growth is 105% in the assay on SW-620 colon, 96.8% in the assay with MCF7 breast, 93.9% with HCT-116 colon and 101% with KM12 colon.
As to `COc1ccc(CN2C(=O)/C(=C\C(=O)c3ccc(OCCN4CCCC4)cc3)c3ccccc32)cc1`, the growth in the assay on SR leukemia was -14.2% (active); in the assay with RPMI-8226 leukemia it was -4.7% (active); in the assay with OVCAR-8 ovarian it was 86.5%; in the assay on OVCAR-5 ovarian, 77.6%; in the assay with OVCAR-4 ovarian it was 60.4%; in the assay on SK-OV-3 ovarian, 101%. Besides, the growth with OVCAR-3 ovarian was 49.6%; with HS 578T breast, 84.2%; in the assay on NCI/ADR-RES ovarian it was 85.8%; in the assay on T-47D breast it was 57.8%; in the assay on BT-549 breast, 92.5%; with MDA-MB-435 melanoma, 90.2%. Moreover, the growth in the assay with SW-620 colon was 3.07% (active); in the assay with MCF7 breast, 32.4%; with HCT-116 colon, 18.5%; in the assay with HCC-2998 colon it was 101%; with KM12 colon, 85.4%.
For `O=C1Nc2ccccc2/C1=C/c1cn(CC(O)Cn2cc(/C=C3\C(=O)Nc4ccccc43)c3ccccc32)c2ccccc12` (stereo unspecified), the growth with SR leukemia is -2.94% (active); in the assay on RPMI-8226 leukemia it was -41.7% (active); in the assay with OVCAR-8 ovarian, 1.35% (active); in the assay on OVCAR-5 ovarian, -34.2% (active); with OVCAR-4 ovarian, -51.7% (active); with SK-OV-3 ovarian it was -38.2% (active). Moreover, the growth was -67.4% (active) in the assay on IGROV1 ovarian; -22.3% (active) in the assay on HS 578T breast; 31.8% with NCI/ADR-RES ovarian; -46.1% (active) in the assay with T-47D breast; -55.3% (active) in the assay with BT-549 breast; -87.6% (active) in the assay on MDA-MB-435 melanoma. For the same molecule, the growth in the assay on SW-620 colon is -60.4% (active); in the assay with HCT-116 colon, -64.2% (active); with HCC-2998 colon, -16.9% (active); in the assay with KM12 colon, -80.9% (active).
Regarding `C/C(=N\Nc1ccc(Cl)cn1)c1ccc2ccccc2n1`, the growth is 5.63% (active) in the assay with SR leukemia; 11.7% with RPMI-8226 leukemia; 6.73% (active) with OVCAR-8 ovarian; 29.9% with OVCAR-5 ovarian; 36.8% in the assay with OVCAR-4 ovarian; 1.69% (active) with SK-OV-3 ovarian. Further, the growth is 16.6% in the assay with IGROV1 ovarian; -0.464% (active) with NCI/ADR-RES ovarian; 31.9% in the assay with MDA-MB-435 melanoma; 27.5% with SW-620 colon; 7.14% (active) with MCF7 breast; 6.22% (active) in the assay on HCT-116 colon. In addition, the growth in the assay on HCC-2998 colon is 38.1%; in the assay on KM12 colon it was 20.2%.
With `CC(C)(C)C(=O)CCCCCCCC/C=C/CCCC(O)c1ccco1` (stereo unspecified), the growth in the assay on SR leukemia was 14.3%; in the assay with RPMI-8226 leukemia, 91.7%; in the assay on OVCAR-8 ovarian, 104%; in the assay with OVCAR-5 ovarian, 93.6%; in the assay with OVCAR-4 ovarian, 104%; in the assay with SK-OV-3 ovarian it was 116%. Further, the growth in the assay on OVCAR-3 ovarian is 126%; in the assay on HS 578T breast, 106%; with NCI/ADR-RES ovarian, 108%; in the assay on T-47D breast, 104%; in the assay with BT-549 breast it was 105%; with MDA-MB-435 melanoma it was 113%. The growth is 113% in the assay on SW-620 colon; 105% in the assay with MCF7 breast; 109% in the assay on HCT-116 colon; 88.6% in the assay with HCC-2998 colon; 113% with KM12 colon.
For the molecule `O=S(=O)(O)c1ccc2c(c1)Sc1cc(S(=O)(=O)O)ccc1O2`, the growth was 107% in the assay on SR leukemia; 101% in the assay on RPMI-8226 leukemia; 104% in the assay with OVCAR-8 ovarian; 92.1% in the assay with OVCAR-5 ovarian; 110% in the assay on OVCAR-4 ovarian; 107% in the assay with SK-OV-3 ovarian. Also, the growth in the assay on IGROV1 ovarian was 112%; in the assay on HS 578T breast, 110%; in the assay with NCI/ADR-RES ovarian, 104%; in the assay with T-47D breast it was 110%; with BT-549 breast, 127%; in the assay with MDA-MB-435 melanoma, 92.6%. In addition, the growth is 104% in the assay on SW-620 colon; 106% in the assay with MCF7 breast; 106% with HCT-116 colon; 102% with HCC-2998 colon; 108% in the assay with KM12 colon.
Take `C#CCCCCCCC[C@@H]1OC(=O)[C@H]([C@@H](C)CC)NC(=O)[C@H]([C@@H](C)CC)NC(=O)CC(=O)[C@@H]1C`: the growth in the assay on SR leukemia is 82.2%; in the assay on RPMI-8226 leukemia, 89.4%; in the assay with OVCAR-8 ovarian, 101%; with OVCAR-5 ovarian, 90.6%; in the assay with OVCAR-4 ovarian, 97.6%; in the assay with SK-OV-3 ovarian, 103%. The growth was 89.5% in the assay with IGROV1 ovarian; 90.1% in the assay with HS 578T breast; 94.9% in the assay on NCI/ADR-RES ovarian; 108% in the assay with BT-549 breast; 105% in the assay with MDA-MB-435 melanoma; 98.2% in the assay with SW-620 colon. The growth in the assay with MCF7 breast was 95.4%; in the assay on HCT-116 colon, 93.4%; in the assay with HCC-2998 colon, 106%; in the assay on KM12 colon it was 100%.
Consider `O=C(O)COc1ccc([N+](=O)[O-])cc1Cl`, for which the growth in the assay with SR leukemia was 97.6%; in the assay on RPMI-8226 leukemia, 94.2%; with OVCAR-8 ovarian it was 110%; with OVCAR-5 ovarian, 102%; in the assay with OVCAR-4 ovarian, 106%; in the assay on SK-OV-3 ovarian, 98.7%. The growth with IGROV1 ovarian was 100%; with NCI/ADR-RES ovarian, 107%; with T-47D breast, 86.1%; in the assay with BT-549 breast, 107%; in the assay on MDA-MB-435 melanoma it was 107%; in the assay with SW-620 colon, 108%. Also, the growth in the assay on MCF7 breast is 102%; with HCT-116 colon, 105%; with HCC-2998 colon, 113%; in the assay on KM12 colon, 103%.
